Reference: PubChem BioAssay AID803 (The Scripps Research Institute Molecular Screening Center, 2007)
In all, about 140,000 compounds went through this assay and about 680 (0.49%) were called active. No stated cut-off is given here; in the data, active means activation above about 5% (passing the limit was not always enough); inactive means the rest. Shown is part of a subset that was picked to be rich in actives.

molecular target: Galanin receptor type 2 (Homo sapiens) (UniProt O43603); test: human galanin receptor 2 activators – cell-based, primary screen (AID 803); conditions: GALR2-expressing cells, agonist activation read-out; at 5.6 µM; stronger effect = higher value;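 further: 0% = vehicle buffer wells and 100% = reference agonist at full effect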
Sequence (O43603 whole entry, looked up): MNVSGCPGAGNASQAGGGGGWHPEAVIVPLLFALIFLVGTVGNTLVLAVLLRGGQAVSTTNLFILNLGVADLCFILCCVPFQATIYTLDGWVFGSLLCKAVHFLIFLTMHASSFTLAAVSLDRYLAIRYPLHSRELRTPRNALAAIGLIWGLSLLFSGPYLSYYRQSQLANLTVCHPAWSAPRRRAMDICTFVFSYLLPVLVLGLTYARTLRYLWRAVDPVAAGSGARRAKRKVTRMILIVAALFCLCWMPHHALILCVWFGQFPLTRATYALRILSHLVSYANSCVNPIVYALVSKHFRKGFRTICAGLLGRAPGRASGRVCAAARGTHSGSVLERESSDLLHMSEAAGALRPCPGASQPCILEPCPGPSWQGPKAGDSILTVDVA

Structure (SMILES)	activation
COc1cc(SC#N)ccc1N=Cc1c(C)[nH]n(-c2ccc(C)cc2)c1=O	17.6% (active)
Cc1ccccc1C(CC(=O)c1cccs1)C(C#N)C#N (stereo unspecified)	-0.23% (inactive)
CSc1ccc(/C=C/C(=O)NC23CC4CC(CC(C4)C2)C3)cc1	-1.84% (inactive)
OC(COc1cccc2ccccc12)CN1CCN(c2ccccn2)CC1 (stereo unspecified)	14.5% (active)
CCc1ccc(-c2cc(C(=O)NN3CCN(C)CC3)c3ccccc3n2)cc1	0.42% (inactive)
O=C(CSc1ncnc2scc(-c3ccccc3)c12)NCc1ccc2c(c1)OCO2	-1.28% (inactive)
O=S(=O)(O)c1nc2ccccc2n1Cc1ccc(Cl)cc1	-2.3% (inactive)
CC(=O)c1sc(N/N=C\c2ccc(C)cc2)nc1C	2.02% (inactive)
COc1cc(/C=N/n2c(C)n[nH]c2=S)ccc1OCc1ccccc1	1.11% (inactive)
CCCCOc1ccc(C(=O)NCc2ccncc2)cc1	-0.14% (inactive)
COc1cc(CN2CC(C)CC(C)C2)cc([N+](=O)[O-])c1O (stereo unspecified)	0.36% (inactive)
CN(C)S(=O)(=O)c1cccc(NC(=S)N/N=C/C(=O)c2ccccc2)c1	0.25% (inactive)
COc1ccc(C(=O)n2nc(-c3ccc(C)cc3)nc2N)cc1OC	-1.18% (inactive)
CC(=O)c1ccc(NC(=O)Nc2ccc([N+](=O)[O-])cc2C)cc1	-1.71% (inactive)
OC(COCc1ccco1)CN1CCN(c2ccccc2)CC1 (stereo unspecified)	-1.72% (inactive)
CC(=O)NCCC(=O)Nc1nc(C)c(Cc2ccc3c(c2)OCO3)s1	-0.64% (inactive)
Cc1ccc(-c2cc(N)on2)cc1	-1.6% (inactive)
O=c1cc(CO)oc(C(Nc2cccc([N+](=O)[O-])c2)c2ccccn2)c1O (stereo unspecified)	0.7% (inactive)
CCOc1ccc(Br)cc1CSC(=N)N	-1.41% (inactive)
CCOc1ccc(C(=O)Nc2cc(OC)ccc2OC)cc1	-2.67% (inactive)
CCCCOc1ccc(C(=O)NN2CCN(C)CC2)cc1	0.08% (inactive)
Cc1nn(-c2ccccc2)c(NC(=O)c2cccs2)c(-c2ccc(Cl)cc2)c1=O	-0.28% (inactive)
CCc1ccc(-c2nn(-c3ccccc3)cc2CSC(=N)N)cc1	5.34% (active)
COc1ccc(C2CC(c3ccccc3)=NN2C(=O)c2ccc(Cl)c([N+](=O)[O-])c2)cc1 (stereo unspecified)	4.95% (active)
O=C(Oc1ccccc1Cl)c1ccc(N2CCOCC2)c([N+](=O)[O-])c1	-1.48% (inactive)
C=CCn1c(N)c(C(=O)OCC(C)C)c2nc3ccccc3nc21	-3.82% (inactive)
